Screening results: PubChem BioAssay, several laboratories
M1 PAM parental – nonselective activator or artifact in parental CHO-K1 calcium assay. AID 602247. hit rate 0.02% among 360,000. activation, % at 3 µM. ATP EC20, Fluo-8 calcium fluorescence; 0% at ATP EC20, 100% at ATP max;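 active = activation above the run cutoff, the mean activation of all test compounds plus 3 SD, cut at about 40% in these data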;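 also: peak over basal fluorescence ratio in a 140 s read after ATP addition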
TMEM16A act – activators or potentiators of mouse TMEM16A chloride channel; Q8BHY3; HEK293 TMEM16A/YFP-H148Q/I152L, iodide quench fluorescence; active compounds read low; B-score at 10 µM; hit rate 0.3% among 340,000;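 active = fluorescence-ratio B-score plate-corrected deviation score at least 3 library SD below zero, with starting fluorescence score within 5 deviations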;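 also: channel opened by trigger with iodide after compound preincubation; score built on the fluorescence ratio of max minus min over baseline; more negative score means more quench and so TMEM16A activation or potentiation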
Target sequence (Q8BHY3 whole entry, looked up): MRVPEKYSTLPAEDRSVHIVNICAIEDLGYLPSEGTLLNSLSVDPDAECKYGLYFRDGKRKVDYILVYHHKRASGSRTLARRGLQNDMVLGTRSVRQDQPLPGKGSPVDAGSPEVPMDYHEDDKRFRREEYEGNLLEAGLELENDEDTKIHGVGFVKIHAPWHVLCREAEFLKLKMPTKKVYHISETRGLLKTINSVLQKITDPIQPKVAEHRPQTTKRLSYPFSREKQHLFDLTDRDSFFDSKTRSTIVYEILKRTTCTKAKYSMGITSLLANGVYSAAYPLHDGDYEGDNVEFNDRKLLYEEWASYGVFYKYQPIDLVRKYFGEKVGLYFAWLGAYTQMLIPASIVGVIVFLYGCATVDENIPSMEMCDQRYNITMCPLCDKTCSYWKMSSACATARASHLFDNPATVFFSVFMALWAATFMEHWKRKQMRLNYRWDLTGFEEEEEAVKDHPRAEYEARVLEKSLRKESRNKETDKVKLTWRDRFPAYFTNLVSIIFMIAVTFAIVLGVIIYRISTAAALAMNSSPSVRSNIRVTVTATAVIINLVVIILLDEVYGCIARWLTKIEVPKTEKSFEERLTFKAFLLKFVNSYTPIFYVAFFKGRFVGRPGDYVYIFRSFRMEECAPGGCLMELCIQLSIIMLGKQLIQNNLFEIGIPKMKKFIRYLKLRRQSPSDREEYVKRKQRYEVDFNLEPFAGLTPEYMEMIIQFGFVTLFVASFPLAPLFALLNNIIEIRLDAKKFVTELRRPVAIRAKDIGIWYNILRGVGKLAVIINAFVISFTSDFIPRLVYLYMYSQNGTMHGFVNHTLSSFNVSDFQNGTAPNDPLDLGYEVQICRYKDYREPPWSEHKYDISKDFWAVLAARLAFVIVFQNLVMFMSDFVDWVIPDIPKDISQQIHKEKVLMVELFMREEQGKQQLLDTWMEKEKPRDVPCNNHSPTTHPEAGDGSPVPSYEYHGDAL
TMEM16A inh – inhibitors of mouse TMEM16A calcium-activated chloride channel; hit rate 1.2% among 310,000; normalized B-score (activity score, 25-100; higher = stronger inhibition) at 10 µM; HEK293 TMEM16A/YFP iodide influx fluorescence, ionomycin;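 active = ratio plate-corrected score three or more library SD toward inhibition, starting fluorescence score within five deviations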;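 also: score derived from kinetic fluorescence span divided by baseline fluorescence per well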
NTR1 ag – activates human neurotensin receptor 1 | P30989 | NTR1-U2OS beta-arrestin-GFP spot imaging, agonist mode | activation, % at 20 µM | hit rate 0.17% among 330,000;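 active = activation at or above 40% of the spot to cytoplasm intensity ratio, with at least 20 cells analyzed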
M1 ag parental – counter-screen for M1 agonists: effect in parental CHO-K1 cells; Fluo-8 calcium fluorescence; scaled to maximal ATP response, vehicle zero; activation, % at 3 µM; hit rate 0.48% among 360,000; AID 602248; in the data active = activation above about 15%;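 also: untransfected CHO-K1 host cells lacking M1 receptor as counterscreen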
CHO-K1 Ca antag – counter-screen for M1 antagonists: effect in parental CHO-K1 cells; inhibition, % at 3 µM; hit rate 0.6% among 360,000; ATP-induced calcium, Fluo-8 fluorescence; AID 602250;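 active = inhibition above a per-plate cutoff, the plate's mean sample inhibition plus 3 SD, cut at about 24% in these data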
Numbers stand for hits; – = inactive; · = not tested or not shown. Hits are enriched below; roughly 2.2% of the tested compounds scored in any of these assays.

SMILES | M1 PAM parental | TMEM16A act | TMEM16A inh | NTR1 ag | M1 ag parental | CHO-K1 Ca antag
N#Cc1ccc(Oc2cccc3cccnc23)c([N+](=O)[O-])c1 | – | -5.76 | – | – | – | –
CCn1nc(C)cc1-c1nnc(SCC(=O)Nc2ccccc2)n1CCCOC | – | – | – | – | – | –
CCOC(=O)C(C)On1c(-c2ccc(Cl)cc2)nc2ccc([N+](=O)[O-])cc21 (stereo unspecified) | – | – | 100 | – | – | –
O=C(C[C@@H]1C/C=C\C[C@H](Cc2ccc(F)cc2)C(=O)OC[C@@H](c2ccccc2)NC1=O)NCCO | – | – | · | – | – | –
CC(C)CNc1ncnc2c1ncn2[C@H]1CN(Cc2cccs2)C[C@@H](CO)O1 | – | · | · | · | – | –
Cc1onc(-c2ccccc2)c1C(=O)NCc1ccco1 | – | -16.3 | – | – | – | –
O=C(O)c1c(-c2ccccc2)c2oc3ccccc3c2[nH]c1=O | – | – | – | – | – | 29
Cn1c(CN2CCOCC2)nc2cc(NC(=O)COc3ccccc3)ccc21 | – | – | – | – | – | –
O=C1c2ccccc2C(=O)N1CCC#C/C=C1\c2ccccc2C(=O)N1c1ccccc1 | – | · | · | · | – | –
COc1ccc(C(C)=O)cc1COC(=O)c1cc(C)oc1C | – | -11.2 | – | – | – | –
O=C(Nc1ccc(Br)cc1)c1cccc(S(=O)(=O)Nc2ccccn2)c1 | – | – | – | – | – | –
CCOc1ccc(C(=O)CN2C(=O)NC3(CCCc4ccccc43)C2=O)cc1 (stereo unspecified) | – | · | · | · | – | –
COc1ccccc1CNc1nc2cc(-c3ccccc3C)sc2c(=O)n1C | – | · | · | · | – | –
CC(C)C[C@H]1CN(CCCC[C@H]2CNC(=O)C(=O)N2CC2CCCCC2)C(=O)C(=O)N1CCc1ccc(O)cc1 | – | · | · | · | – | –
Cc1[nH]n(-c2ccccc2)c(=O)c1N=Nc1ccc2c(c1)OCCO2 | – | – | – | – | – | –
CSc1nc2sc3c(c2c(=O)n1C)CCCC3 | – | – | – | – | – | –
CN(C)c1ccc(O)c2c1CC1CC3C(N(C)C)C(=O)C(C(N)=O)=C(O)[C@@]3(O)C(=O)C1=C2O (stereo partly specified) | – | – | – | – | – | –
COc1ccc(C(=O)c2cnc3ccccc3c2-c2ccccc2)cc1 | – | – | – | – | – | –
CCc1nc2ccc(C(=O)NCCCn3ccnc3)cn2c1N(C)Cc1ccc(Cl)cc1 | – | · | · | · | – | –
COc1cccc(/C=C2\SC(=S)N(CCCC(=O)N3CCCCC3CCO)C2=O)c1 (stereo unspecified) | – | – | – | – | 15.3 | –
O=C(NC1CCCC1)C1c2ccccc2OCC(=O)N1Cc1cccnc1 (stereo unspecified) | – | · | · | · | – | –
O=c1c(Cc2ccc(Cl)cc2Cl)c(O)ccn1Cc1ccc(Cl)cc1 | – | – | 100 | – | – | –
Cc1ccc(NC(=O)c2ccc3nc[nH]c3c2)cc1C | – | – | – | – | 18.3 | –
Cc1ccc(C(=O)Cn2c(C(=O)OCCO)cc3ccccc32)cc1 | – | – | – | – | – | –
O=C(Cn1nc(-c2ccc(Cl)cc2)ccc1=O)NCC1CCCO1 (stereo unspecified) | – | -16.7 | – | – | – | –
SMILES | M1 PAM parental | TMEM16A act | TMEM16A inh | NTR1 ag | M1 ag parental | CHO-K1 Ca antag
Cc1cc2nc(-c3ccccc3)c(CC(C)(C)C)n2c(C)c1Br | – | · | · | · | – | –
CC(C)(C)NC(=O)c1nc2ccccc2s1 | – | – | – | – | – | –
COc1ccc(S(=O)(=O)NC(=O)C2(C)CCN2C(=O)CCC2CCCC2)cc1OC (stereo unspecified) | – | · | · | · | – | –
O=C(CN1C(=O)c2ccccc2S1(=O)=O)NCc1ccc(F)cc1 | – | – | – | – | – | 63
COc1cccc(OC)c1OCCCOc1ccc([N+](=O)[O-])cc1Cl | – | – | 100 | – | – | –
CCOc1ccc(C(C)=O)cc1CSC(=N)N | – | – | – | – | – | –
COc1ccc(-c2cc3ccc(OCC(N)=O)cc3oc2=O)cc1OC | – | – | 25 | – | – | –
Cc1nc(C)c(-c2ccc(SCC(=O)Nc3ccccc3)nn2)s1 | – | – | – | – | – | –
CCN(CC)C(=O)[C@H]1C[C@H](CC(=O)NCCc2ccccn2)C(=O)N2CCc3c([nH]c4cc(CCC(=O)N(C)C)ccc34)[C@]12C | – | · | · | – | – | –
COc1ccc2nc(C)cc(Sc3nc4ccccc4s3)c2c1 | – | – | – | – | 28.8 | –
CC1Cc2ccccc2N1C(=O)CSc1nn2c(=O)c(C(C)(C)C)nnc2s1 (stereo unspecified) | – | -37 | – | – | – | –
C1=C(CCNc2ncnc3c2[nH]c2ccccc23)CCCC1 | – | – | – | · | 15 | 29
COCCCNc1nc(-c2ccc(Cl)cc2)nc2ccccc12 | – | – | 25 | – | – | –
NS(=O)(=O)c1ccc(NC(=O)COC(=O)c2ncc(Cl)c(Cl)c2Cl)cc1 | – | -5.03 | · | – | – | –
COc1cccc(-c2cnc(C(O)c3ccc(CN4CCCC4)cc3)[nH]2)c1 (stereo unspecified) | – | · | · | · | – | –
CCCCOc1ccc(Br)cc1CSC(=N)N | – | – | · | · | – | 33.6
COc1cc(Cl)c(C)cc1NC(=O)CSc1ccc(C)cc1 | – | – | – | – | – | –
Cc1ccc(Nc2nc(-c3ccccc3)cs2)nc1 | – | – | – | – | – | –
COC(=O)[C@]12CCCCC=C1N(Cc1cccc3ccccc13)C(=O)[C@H](CC(=O)N1CCCCC1)C2 | – | · | · | · | – | –
CC(=O)c1ccc(OCc2cc(C(=O)N3CCC(c4ccncc4)CC3)no2)cc1 | – | – | – | – | 15 | –
C=CCc1c(C)nc(C)nc1N/N=C/c1ccc([N+](=O)[O-])cc1 | – | – | – | – | – | –
Cc1ccc(C(=O)NC2CCN(CC(=O)Nc3ccccc3Cl)CC2)cc1 | – | – | – | – | 16 | –
CSc1nc2ccc(NS(=O)(=O)c3ccc(Br)s3)cc2s1 | – | – | 25 | – | – | –
CCOC(=O)c1c2n(c3c(NCc4ccccc4)ncnc13)CCCC2 | – | – | – | – | – | 24
COc1ccccc1COCC(O)CNCCc1ccc(C(F)(F)F)cc1 (stereo unspecified) | – | – | – | – | 16 | –
Oc1ccc(N=Nc2ccc3c(c2)OCCO3)c2ncccc12 | – | – | – | – | 17 | –
Cc1csc2ncnc(NNC(=O)c3ccc(Cl)cc3)c12 | – | – | – | – | 18.8 | –
C[C@H](NC(=O)[C@H](Cc1ccccc1)n1c(=O)[nH]c2ccccc2c1=O)C(=O)N1CCC(C(=O)O)CC1 | – | – | – | – | – | –
